# Several values for one entry are separate records, joined by “and”; a condition that tells them apart may be missing. Equal entries are not always repeated. In all, about 5,500 compounds went through this assay and about 2,000 (36%) were called active. Roughly 18% stayed inconclusive and do not appear here. Some of the results follow. Unmarked numbers belong to inactive results. Rule as the data show it: active = normalized growth mostly below about 0.91 (no sharp cut-off); inconclusive = no clear call, values can overlap the other calls; inactive = mostly above about 0.92.
# Test: chemical genetic growth profiling, strain panel (AID 1159580);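 also: tested at 20 µM; growth read once vehicle control cultures reached saturation at 30 °C; 1 = growth at the plate median or of vehicle wells; lower values mean less growth of the strain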
# Settings: growth OD
# [1] = S. cerevisiae deletion strains, locus YAL013W, strain DEP1, active compounds read low
# [2] = S. cerevisiae deletion strains, locus YBR229C, strain ROT2, active compounds read low
# [3] = S. cerevisiae deletion strains, locus YDL101C, strain DUN1, active compounds read low
# [4] = S. cerevisiae deletion strains, locus YDL134C, strain PPH21, active compounds read low
# [5] = S. cerevisiae deletion strains, locus YDR150W, strain NUM1, active compounds read low
# [6] = S. cerevisiae deletion strains, locus YEL061C, strain CIN8, active compounds read low
# [7] = S. cerevisiae deletion strains, locus YGR078C, strain PAC10, active compounds read low
# [8] = S. cerevisiae deletion strains, locus YGR229C, strain SMI1, active compounds read low
# [9] = S. cerevisiae deletion strains, locus YHR030C, strain SLT2, active compounds read low
# [10] = S. cerevisiae deletion strains, locus YHR087W, strain rtc3, active compounds read low
# [11] = S. cerevisiae deletion strains, locus YJR043C, strain POL32, active compounds read low
# [12] = S. cerevisiae deletion strains, locus YJR075W, strain HOC1, active compounds read low
# [13] = S. cerevisiae deletion strains, locus YKL190W, strain CNB1, active compounds read low
# [14] = S. cerevisiae deletion strains, locus YLR039C, strain RIC1, active compounds read low
# [15] = S. cerevisiae deletion strains, locus YLR058C, strain SHM2 (second series), active compounds read low
# [16] = S. cerevisiae deletion strains, locus YLR085C, strain ARP6, active compounds read low
# [17] = S. cerevisiae deletion strains, locus YLR262C, strain YPT6, active compounds read low
# [18] = S. cerevisiae deletion strains, locus YML094W, strain GIM5, active compounds read low
# [19] = S. cerevisiae deletion strains, locus YMR219W, strain ESC1, active compounds read low
# [20] = S. cerevisiae deletion strains, locus YMR263W, strain SAP30, active compounds read low
# [21] = S. cerevisiae deletion strains, locus YMR307W, strain GAS1, active compounds read low
# [22] = S. cerevisiae deletion strains, locus YNL153C, strain GIM3, active compounds read low
# [23] = S. cerevisiae deletion strains, locus YNL298W, strain CLA4 (second series), active compounds read low
# [24] = S. cerevisiae deletion strains, locus YNL322C, strain KRE1, active compounds read low
# [25] = S. cerevisiae deletion strains, locus YNR030W, strain Alg12, active compounds read low
# [26] = S. cerevisiae deletion strains, locus YPL055C, strain LGE1, active compounds read low
# [27] = S. cerevisiae deletion strains, locus YPL241C, strain CIN2, active compounds read low
# [28] = S. cerevisiae deletion strains, locus YPR135W, strain CTF4, active compounds read low
# [29] = S. cerevisiae deletion strains, locus YOL006C, strain TOP1, active compounds read low
# [30] = S. cerevisiae strains, strain wild type, active compounds read low
smiles,measurement,setting,value
O=C(NNC(=S)Nc1cccc(Cl)c1)c1ccncc1,normalized growth,[1],0.977
same,normalized growth,[2],0.996
same,normalized growth,[3],0.983
same,normalized growth,[4],0.995
same,normalized growth,[5],0.95
same,normalized growth,[6],1
same,normalized growth,[7],0.983
same,normalized growth,[8],0.997
same,normalized growth,[9],1
same,normalized growth,[10],1
same,normalized growth,[11],0.98
same,normalized growth,[12],1.01
same,normalized growth,[13],1.01
same,normalized growth,[14],1.04
same,normalized growth,[15],0.981
same,normalized growth,[16],0.989
same,normalized growth,[17],0.99
same,normalized growth,[18],1.01
same,normalized growth,[19],0.991
same,normalized growth,[20],0.994
same,normalized growth,[21],1.02
same,normalized growth,"S. cerevisiae deletion strains, locus YNL128W, strain TEP1, active compounds read low",0.995
same,normalized growth,[22],0.986
same,normalized growth,[23],0.965
same,normalized growth,[24],0.991
same,normalized growth,[25],0.951
same,normalized growth,[26],0.914
same,normalized growth,[27],0.992
same,normalized growth,[28],0.938
O=C(NNC(=S)Nc1cccc(Cl)c1)C1CC1,normalized growth,[1],0.987
same,normalized growth,[2],0.951
same,normalized growth,[3],0.963
same,normalized growth,[4],0.99
same,normalized growth,[5],0.917
same,normalized growth,[6],0.857 (active)
same,normalized growth,[7],0.956
same,normalized growth,[8],1
same,normalized growth,[9],0.489 (active)
same,normalized growth,[10],0.986
same,normalized growth,"S. cerevisiae deletion strains, locus YJL187C, strain SWE1, active compounds read low",0.967
same,normalized growth,[11],0.942
same,normalized growth,[12],0.986
same,normalized growth,[13],0.913 (active)
same,normalized growth,[14],0.749 (active)
same,normalized growth,[15],0.998
same,normalized growth,[16],0.673 (active)
same,normalized growth,[17],0.949
same,normalized growth,[18],0.796 (active)
same,normalized growth,[19],0.988
same,normalized growth,[20],0.975
same,normalized growth,[21],0.684
same,normalized growth,[22],0.965
same,normalized growth,[23],0.782 (active)
same,normalized growth,[24],1.05
same,normalized growth,[25],0.859 (active)
same,normalized growth,[29],0.384 (active)
same,normalized growth,[26],0.735 (active)
same,normalized growth,[27],0.784 (active)
same,normalized growth,[28],0.69
same,normalized growth,[30],0.953
C[C@@H]1O[C@@H](O[C@H]2[C@H](Oc3cc(O)c4c(=O)cc(-c5ccc(O)cc5)oc4c3)O[C@H](CO)[C@@H](O)[C@@H]2O)[C@H](O)[C@H](O)[C@H]1O,normalized growth,[1],0.994
same,normalized growth,"S. cerevisiae deletion strains, locus YBR021W, strain FUR4, active compounds read low",1
same,normalized growth,[2],1
same,normalized growth,"S. cerevisiae deletion strains, locus YCL029C, strain bik1, active compounds read low",0.977
same,normalized growth,"S. cerevisiae deletion strains, locus YDL035C, strain GPR1, active compounds read low",1
same,normalized growth,"S. cerevisiae deletion strains, locus YDL074C, strain BRE1, active compounds read low",0.933
same,normalized growth,[3],0.998
same,normalized growth,[4],1.07
same,normalized growth,"S. cerevisiae deletion strains, locus YDL185W, strain tfp1, active compounds read low",0.95
same,normalized growth,"S. cerevisiae deletion strains, locus YDL192W, strain arf1, active compounds read low",0.998
same,normalized growth,"S. cerevisiae deletion strains, locus YDR101C, strain arx1, active compounds read low",0.937
same,normalized growth,"S. cerevisiae deletion strains, locus YDR162C, strain NBP2, active compounds read low",1.01
same,normalized growth,"S. cerevisiae deletion strains, locus YDR318W, strain mcm21, active compounds read low",1
same,normalized growth,"S. cerevisiae deletion strains, locus YDR388W, active compounds read low",0.996
same,normalized growth,"S. cerevisiae deletion strains, locus YDR502C, strain sam2, active compounds read low",0.99
same,normalized growth,[6],1
same,normalized growth,"S. cerevisiae deletion strains, locus YER110C, active compounds read low",0.982
same,normalized growth,"S. cerevisiae deletion strains, locus YER155C, strain BEM2, active compounds read low",0.991
same,normalized growth,"S. cerevisiae deletion strains, locus YER167W, strain BCK2, active compounds read low",0.994
same,normalized growth,"S. cerevisiae deletion strains, locus YGL078C, strain dbp3, active compounds read low",0.981
same,normalized growth,"S. cerevisiae deletion strains, locus YGL086W, strain mad1, active compounds read low",0.954
same,normalized growth,"S. cerevisiae deletion strains, locus YGL248W, strain PDE1, active compounds read low",1.02
same,normalized growth,"S. cerevisiae deletion strains, locus YGR135W, strain pre9, active compounds read low",1.02
same,normalized growth,"S. cerevisiae deletion strains, locus YGR252W, strain gcn5, active compounds read low",1.11
same,normalized growth,[9],0.989 and 1.02
same,normalized growth,"S. cerevisiae deletion strains, locus YHR079C, strain IRE1 (second series), active compounds read low",0.976
same,normalized growth,"S. cerevisiae deletion strains, locus YHR079C, strain IRE1, active compounds read low",1.03
same,normalized growth,"S. cerevisiae deletion strains, locus YHR094C, strain hxt1, active compounds read low",0.99
same,normalized growth,"S. cerevisiae deletion strains, locus YHR129C, strain ARP1, active compounds read low",1.02
same,normalized growth,"S. cerevisiae deletion strains, locus YHR200W, strain rpn10, active compounds read low",0.988
same,normalized growth,"S. cerevisiae deletion strains, locus YIL066C, strain RNR3, active compounds read low",0.994
same,normalized growth,"S. cerevisiae deletion strains, locus YIL073C, strain SPO22, active compounds read low",0.981
same,normalized growth,"S. cerevisiae deletion strains, locus YIL125W, strain kgd1, active compounds read low",0.972
same,normalized growth,"S. cerevisiae deletion strains, locus YIR030C, strain dcg1, active compounds read low",0.983
same,normalized growth,"S. cerevisiae deletion strains, locus YJL095W, strain BCK1, active compounds read low",1.03 and 0.992
same,normalized growth,"S. cerevisiae deletion strains, locus YJL134W, strain LCB3, active compounds read low",0.992
same,normalized growth,"S. cerevisiae deletion strains, locus YJL168C, strain set2, active compounds read low",1
same,normalized growth,"S. cerevisiae deletion strains, locus YJL187C, strain SWE1 (second series), active compounds read low",0.995
same,normalized growth,[11],0.993
same,normalized growth,"S. cerevisiae deletion strains, locus YJR066W, strain TOR1, active compounds read low",0.981
same,normalized growth,"S. cerevisiae deletion strains, locus YKL009W, strain mrt4, active compounds read low",0.955
same,normalized growth,"S. cerevisiae deletion strains, locus YKL068W, active compounds read low",0.987
same,normalized growth,"S. cerevisiae deletion strains, locus YKL085W, strain MDH1 (second series), active compounds read low",0.981
same,normalized growth,"S. cerevisiae deletion strains, locus YKL085W, strain MDH1, active compounds read low",0.981
same,normalized growth,"S. cerevisiae deletion strains, locus YKR001C, strain vps1, active compounds read low",0.982
same,normalized growth,[14],0.963
same,normalized growth,"S. cerevisiae deletion strains, locus YLR058C, strain SHM2, active compounds read low",0.998
same,normalized growth,"S. cerevisiae deletion strains, locus YLR102C, strain apc9, active compounds read low",0.987
same,normalized growth,"S. cerevisiae deletion strains, locus YLR113W, strain HOG1, active compounds read low",0.967
same,normalized growth,[17],0.95
same,normalized growth,"S. cerevisiae deletion strains, locus YLR268W, strain sec22, active compounds read low",0.951
same,normalized growth,"S. cerevisiae deletion strains, locus YLR330W, strain CHS5, active compounds read low",0.979
same,normalized growth,"S. cerevisiae deletion strains, locus YLR342W, strain FKS1 (second series), active compounds read low",1.01
same,normalized growth,"S. cerevisiae deletion strains, locus YLR371W, strain rom2, active compounds read low",0.98
same,normalized growth,"S. cerevisiae deletion strains, locus YLR418C, strain cdc73, active compounds read low",1.01
same,normalized growth,"S. cerevisiae deletion strains, locus YML016C, strain PPZ1, active compounds read low",0.995
same,normalized growth,"S. cerevisiae deletion strains, locus YML032C, strain rad52, active compounds read low",1.04
same,normalized growth,"S. cerevisiae deletion strains, locus YML124C, strain tub3, active compounds read low",0.978
same,normalized growth,"S. cerevisiae deletion strains, locus YMR078C, strain ctf18, active compounds read low",0.975
same,normalized growth,"S. cerevisiae deletion strains, locus YMR223W, strain ubp8, active compounds read low",1
same,normalized growth,[20],0.985
same,normalized growth,[21],1.05
same,normalized growth,"S. cerevisiae deletion strains, locus YNL067W, strain RPL9B, active compounds read low",0.999
same,normalized growth,"S. cerevisiae deletion strains, locus YNL183C, strain NPR1, active compounds read low",0.963
same,normalized growth,"S. cerevisiae deletion strains, locus YNL233W, strain BNI4, active compounds read low",0.988
same,normalized growth,"S. cerevisiae deletion strains, locus YNL250W, strain rad50, active compounds read low",0.955
same,normalized growth,"S. cerevisiae deletion strains, locus YNL271C, strain bni1, active compounds read low",0.981
same,normalized growth,"S. cerevisiae deletion strains, locus YNL298W, strain CLA4, active compounds read low",0.991
same,normalized growth,"S. cerevisiae deletion strains, locus YNL307C, strain MCK1, active compounds read low",0.971
same,normalized growth,"S. cerevisiae deletion strains, locus YNR052C, strain pop2, active compounds read low",1.01
same,normalized growth,[29],0.99
same,normalized growth,"S. cerevisiae deletion strains, locus YOL012C, strain htz1",0.768
same,normalized growth,"S. cerevisiae deletion strains, locus YOL147C, strain pex11, active compounds read low",0.992
same,normalized growth,"S. cerevisiae deletion strains, locus YOR061W, strain CKA2, active compounds read low",0.997
same,normalized growth,"S. cerevisiae deletion strains, locus YOR069W, strain VPS5, active compounds read low",0.994
same,normalized growth,"S. cerevisiae deletion strains, locus YOR136W, strain idh2, active compounds read low",0.965
same,normalized growth,"S. cerevisiae deletion strains, locus YOR144C, strain elg1, active compounds read low",0.996
same,normalized growth,"S. cerevisiae deletion strains, locus YOR184W, strain ser1, active compounds read low",0.993
same,normalized growth,"S. cerevisiae deletion strains, locus YOR231W, strain MKK1, active compounds read low",0.989
same,normalized growth,"S. cerevisiae deletion strains, locus YOR316C, strain cot1, active compounds read low",0.981
same,normalized growth,"S. cerevisiae deletion strains, locus YPL256C, strain CLN2, active compounds read low",1
same,normalized growth,"S. cerevisiae deletion strains, locus YPR119W, strain clb2, active compounds read low",0.978
same,normalized growth,"S. cerevisiae deletion strains, locus YPR141C, strain kar3, active compounds read low",0.986
same,normalized growth,"S. cerevisiae deletion strains, locus YPR163C, strain tif3, active compounds read low",0.992
same,normalized growth,"S. cerevisiae deletion strains, locus YPR167C, strain met16, active compounds read low",0.981
same,normalized growth,"S. cerevisiae deletion strains, strain wtn01, active compounds read low",0.948
same,normalized growth,[30],0.998
